Shown are actives, neighbours in structure and some others; about 5.3% of the full set was active somewhere.
HIF activator: HIF pathway transcriptional activation. U2OS HRE-luciferase reporter, luminescence; normalized: DMSO 0%, desferrioxamine 100%. activation, % at 7.5 µM (by protocol). 0.32% of 300,000 active. AID 1910;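 active means mean activation of at least 10% of the iron chelator positive control signal, with at least half of replicates also reaching 10%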
ALR H2O2 inh: inhibitors of human sulfhydryl oxidase ALR; AID 485317; P55789; purified ALR, DTT oxidation, H2O2 HRP-luminol luminescence; 3.8% of 290,000 active; inhibition, % (test concentration not listed);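 active means mean replicate inhibition above about 79%, with every replicate also reaching it, limit read from the data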
Target sequence (P55789 whole entry, looked up): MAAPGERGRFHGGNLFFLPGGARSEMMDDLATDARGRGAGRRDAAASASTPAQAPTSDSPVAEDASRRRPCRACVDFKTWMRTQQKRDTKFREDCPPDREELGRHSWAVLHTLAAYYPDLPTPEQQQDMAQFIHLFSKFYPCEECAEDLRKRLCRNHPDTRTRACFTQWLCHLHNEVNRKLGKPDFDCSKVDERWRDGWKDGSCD
Mot1-301 SUMO: SUMOylation pathway inhibition by Mot1-301 growth rescue; S. cerevisiae Mot1-301 growth rescue, ATP luminescence, 38.5C; percent above DMSO median, 100 means doubled; growth rescue, % at 18.8 µM; 1% of 320,000 active; AID 2716;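 active means every valid replicate shows activation above 250% relative to neutral control wells; inactive means the rest, any valid replicate at or below 250%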
M18AAP inhibitor: PfM18AAP enzyme inhibition | recombinant PfM18AAP, H-Glu-NHMec fluorogenic cleavage | inhibition, % at 7.35 µM | 1.2% of 290,000 active | AID 1822;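 active means inhibition above the campaign mean inhibition over all tested compounds plus 3 SD, cut at about 28% in these data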
Of the large screens only hits and unclear results are named; the others gave an inactive call.

Cc1nnc(NC(=O)CSc2cn(CCNC(=O)c3ccccc3)c3ccccc23)s1	none
CCn1c(SCC(=O)Nc2ccc(N3CCOCC3)cc2)nnc1C1CC1	ALR H2O2 inh 99 (no result: HIF activator, M18AAP inhibitor)
COC(=O)c1cccc(NC(=O)CN2CCN(c3ccc(OC)cc3)CC2)c1	ALR H2O2 inh 88
Oc1ccc(C23CC4CC(CC(C4)C2)C3)cc1O	ALR H2O2 inh 98.8, Mot1-301 SUMO 647.9, M18AAP inhibitor 90.2
COc1cc(/C=C2\SC(=S)N(NC(=O)c3cccnc3)C2=O)ccc1O	ALR H2O2 inh 99
COC(=O)c1ccccc1NC(=S)NC(=O)COc1ccc(C(C)C)cc1	none (no result: ALR H2O2 inh)
COc1ccccc1NC(=O)C(C)OC(=O)/C=C/c1ccc2ccccc2n1 (centres undefined)	ALR H2O2 inh 94 (no result: M18AAP inhibitor)
CC(=O)N1c2ccccc2C2(O)N=C(C)SC12 (centres undefined)	M18AAP inhibitor 42
O=C(N/N=C/c1ccc(O)cc1O)/C(=C/c1ccccc1)CCO	ALR H2O2 inh 81
CCOC(=O)C(=O)c1csc(NC(=O)CCSc2ccc(C)cc2)n1	none
COC(=O)Nc1ccc(S(=O)(=O)Nc2ccc(O)cc2)cc1	ALR H2O2 inh 89
CCN1CNC(=S)N(c2ccccc2C)C1	none (no result: HIF activator)
COc1ccc(CCC(C)Nc2ccc(F)cc2)cc1 (centres undefined)	ALR H2O2 inh 97.8
Cc1ccc2c(c1)sc(C)[n+]2CCCS(=O)(=O)[O-]	none
Cc1cc(C)cc(N(CC(=O)NCc2ccco2)S(=O)(=O)c2c(C)noc2C)c1	ALR H2O2 inh 86 (no result: HIF activator)
CC(C)c1ccc(-c2c(C#N)c(N)nc3c2CCCCC3)cc1	HIF activator 268
Cc1ccc(NC2CCCN(C(=O)c3cn4cccc(C)c4n3)C2)cc1C (centres undefined)	ALR H2O2 inh 99
Cc1cc(C)cc(NC(=O)CSc2nc(=O)n(CCCN3CCOCC3)c3c2CCCC3)c1	ALR H2O2 inh 96 (no result: M18AAP inhibitor)
CCN(C(=O)c1cc(Cl)ccc1Cl)C1CCS(=O)(=O)C1 (centres undefined)	none (no result: M18AAP inhibitor)
COc1cc(C(=O)Oc2cc(C)[nH]c(=O)c2[N+](=O)[O-])cc(OC)c1OC	none
COCc1ccc(CN2CCC(n3nccc3NC(=O)C(OC)c3ccccc3)CC2)o1 (centres undefined)	none
CC(NS(C)(=O)=O)C(c1cccs1)N1CCN(C)CC1 (centres undefined)	none
O=C1CC2(CCN(C(=O)COc3ccc(Cl)cc3)CC2)Oc2ccccc21	none (no result: M18AAP inhibitor)
CCOc1ccc2[nH]c(=S)[nH]c2c1	none (no result: ALR H2O2 inh)
COc1ccc(-c2nc(CS(=O)CC(=O)NCCc3ccc(OC)c(OC)c3)c(C)o2)cc1 (centres undefined)	ALR H2O2 inh 98.1
Cc1ccc(OCC(=O)N/N=C/c2ccc([N+](=O)[O-])o2)cc1	none
COc1ccc(/C=N/NC(=O)c2ccc(CSc3nc(C)cc(C)n3)cc2)c(OC)c1OC	none (no result: ALR H2O2 inh)
CN(C)C(CNS(=O)(=O)c1ccc2ccccc2c1)c1ccccc1 (centres undefined)	none (no result: ALR H2O2 inh)
CCc1nnc(NS(=O)(=O)c2ccc(NC(=O)OC)cc2)s1	ALR H2O2 inh 98
CCN(CC)c1ccc(NC(=O)COC(=O)c2cccs2)cc1	ALR H2O2 inh 97.9
COc1cc(/C=N/NC(=O)c2cccs2)ccc1O	ALR H2O2 inh 99
c1ccc2c3n(nc2c1)CCCO3	none (no result: HIF activator, M18AAP inhibitor)
CCCNC(=O)c1cc2nc(-c3ccccc3)cc(C(F)(F)F)n2n1	HIF activator 96
Cc1nnc(NC(=O)CSc2nnc(CNC(=O)c3ccc(F)cc3)o2)s1	none
COc1ccc(-n2c(SCC(=O)Nc3ccccc3)nc(O)cc2=O)cc1	ALR H2O2 inh 88
Cc1ccc(N/N=C/c2ccc(N3CCOCC3)cc2)cc1C	ALR H2O2 inh 99
CCc1ccc(NC(=O)COC(=O)/C=C/c2ccco2)cc1	none (no result: HIF activator, M18AAP inhibitor)
Cc1ccc(OCc2ccc(C(=O)Nc3nc4ccccc4n3C)o2)c([N+](=O)[O-])c1	none
COc1ccccc1CN(C)S(=O)(=O)c1cccs1	none
COc1ccccc1OCC(=O)N/N=C/c1c(O)ccc2ccccc12	HIF activator 17.7
O=C(COC(=O)c1cncc(Br)c1)NCc1ccc(F)cc1	none

Screens: PubChem, several laboratories
